Source: PubChem
In the library only some 12% were active in any assay of this set; here they are far more common.
HP1b binding inh: HTS for Inhibitors of HP1-beta Chromodomain Interactions with Methylated Histone Tails | AlphaScreen HP1-beta / biotin-H3K9me3 peptide binding | Potency, µM (top dose mostly 114 µM), hits mostly inhibitors | 0.56% of 390,000 active; further: nearly all actives have a fitted effect of over 70% in size
Target sequence (P83916 whole entry, looked up): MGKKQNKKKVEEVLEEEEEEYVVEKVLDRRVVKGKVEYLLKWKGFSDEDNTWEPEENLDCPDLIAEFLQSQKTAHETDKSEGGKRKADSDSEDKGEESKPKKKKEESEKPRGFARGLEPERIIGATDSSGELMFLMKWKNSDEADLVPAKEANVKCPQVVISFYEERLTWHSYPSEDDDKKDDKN
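Compound inhibition of the preformed complex between 50 nM HP1-beta and 50 nM biotinylated H3K9me3 peptide was read by AlphaScreen. Buffer was PBS pH 7.4 with 0.01% Tween-20. Incubations ran 30 min at room temperature, with 10 ug/mL donor/acceptor beads.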
JMJD2A Tudor inh: qHTS Assay for Inhibitors of JMJD2A-Tudor Domain | 4.4% of 390,000 active | AlphaScreen JMJD2A-Tudor / H3K4me3 peptide binding | Potency, µM (series often up to 114 µM), hits mostly inhibitors | AID 504339, 2011; further: nearly all actives have a fitted effect of over 50% in size
BAZ2B block: qHTS Assay for Inhibitors of BAZ2B; Potency, µM (doses to about 114 µM), most hits filed as inhibitors; 4.4% of 360,000 active; AlphaScreen BAZ2B-H3K14Ac peptide displacement; further: nearly all actives have a fitted effect of over 60% in size
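AlphaScreen displacement of biotin-H3(5-23)K14Ac peptide (50 nM final) from BAZ2B (50 nM final) in PBS pH 7.4, 0.01% Tween-20; complex preformed 30 min RT, then compounds (top 110 uM) 30 min RT, beads 20 min dark.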
PI5P4Ka inh: qHTS for Inhibitors of phosphatidylinositol 5-phosphate 4-kinase (PI5P4K). PI5P4Kalpha enzyme, ADP-Glo luminescence, 60 min; hits give low values. max response, %. 1.2% of 330,000 active. AID 652105, 2013; active means max response of -50% or lower; inconclusive means between -30% and -50%; inactive means -30% or higher; further: value at the top dose of about 77 µM
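Enzyme plus substrate dispensed, test compounds pinned in, then ATP (5 microM final) added. After 60 min at RT, ADP-Glo reagent 1 for 45 min and reagent 2 for 30 min preceded luminescence imaging.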
G9a inh: qHTS Assay for Inhibitors of Histone Lysine Methyltransferase G9a; Potency, µM (titrated, usually from 102 µM), hits mostly inhibitors; G9a H3K9 monomethylation, AlphaScreen, 2 h; 8.8% of 350,000 active; further: nearly all actives have a fitted effect of over 75% in size
Target sequence (Q96KQ7 913-1193 limits assumed): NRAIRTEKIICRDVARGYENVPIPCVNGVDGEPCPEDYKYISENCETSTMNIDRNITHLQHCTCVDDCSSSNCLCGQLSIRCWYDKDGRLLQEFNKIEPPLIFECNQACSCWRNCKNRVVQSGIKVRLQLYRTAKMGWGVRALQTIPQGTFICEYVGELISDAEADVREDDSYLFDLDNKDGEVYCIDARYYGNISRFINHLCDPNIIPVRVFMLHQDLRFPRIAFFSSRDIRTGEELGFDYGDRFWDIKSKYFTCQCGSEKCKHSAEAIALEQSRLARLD
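Using a bead-based AlphaScreen, monomethylated H3K9 product from 2 h room-temperature reactions (G9a 20 nM, peptide 500 nM, SAM 20 uM) was detected with 0.5 ug/mL rabbit anti-H3K9me1 antibody.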
PLK1 PBD block: qHTS for Inhibitors of PLK1-PDB (polo-like kinase 1 - polo-box domain): Primary Screen; Potency, µM, actives largely listed as inhibitors; Serine/threonine-protein kinase PLK1 (Homo sapiens), P53350; Plk1 PBD binding of FITC phosphopeptide, fluorescence polarization; 2.8% of 360,000 active; further: series mostly up to about 57 µM; nearly all actives have a fitted effect of over 65% in size
Each line names hits and unclear results; the compound was inactive in the other large screens. Unless noted, the call rests on the fitted dose curve; in most records, active means well fitted curve in the direction sought with a large enough effect; inconclusive means small, poorly fitted or top-dose-only effect, or another doubt; inactive means no such curve, though single readings can be large; an effect the other way counts as inactive or inconclusive.

CCC(=O)Nc1nc(C)c(-c2csc(Nc3cccc(O)c3)n2)s1	JMJD2A Tudor inh 40µM, BAZ2B block inconclusive, G9a inh 40µM, PLK1 PBD block inconclusive
CCOC(=O)C(=NCCCN(C)C)NNc1cc(C(F)(F)F)ccc1Cl	HP1b binding inh inconclusive, JMJD2A Tudor inh 44.7µM, G9a inh 39.8µM
CCOc1ccc(S(=O)(=O)NC2CCCC2)cc1	none
CCOc1ccccc1NC(=O)CCS(=O)(=O)c1ccc(Br)cc1	HP1b binding inh 35.5µM, JMJD2A Tudor inh 15.8µM, BAZ2B block 12.6µM, G9a inh 12.6µM, PLK1 PBD block 29.9µM
CC(NC(=O)c1sc2ncccc2c1-n1cccc1)c1ccccc1 (stereo not drawn)	none (no result: PI5P4Ka inh, PLK1 PBD block)
O=C1c2ccccc2C(=O)N1CCSc1ncn[nH]1	none
CSc1ccc(-c2ccco2)nn1	G9a inh 31.6µM
O=C1c2ccccc2C2=Nc3ccccc3SC(c3ccc(Cl)cc3)C12 (stereo not drawn)	HP1b binding inh inconclusive, JMJD2A Tudor inh inconclusive, BAZ2B block 10µM, G9a inh 11µM
CC(C)CC(=O)Nc1ccc(C(=O)CN2C(=O)NC3(CCOc4ccccc43)C2=O)cc1 (stereo not drawn)	none
CC1(C(=O)NS(=O)(=O)c2cccc(OC(F)F)c2)CCN1C(=O)CCc1cccs1 (stereo not drawn)	none (no result: HP1b binding inh, JMJD2A Tudor inh, BAZ2B block, G9a inh)
Cc1cc(C)n2c(NC3CCCCC3)c(-c3cccnc3)nc2n1	none (no result: HP1b binding inh, JMJD2A Tudor inh, BAZ2B block, G9a inh)
N#C/C(=C(/O)CCCl)c1ccccn1	JMJD2A Tudor inh inconclusive, BAZ2B block inconclusive, G9a inh 32µM
COc1cc(CN2CCCC(N3CCN(c4ccc(F)cc4)CC3)C2)ccc1F (stereo not drawn)	BAZ2B block inconclusive (no result: G9a inh)
Cc1cccc(C(=O)c2c(N)sc3c2CCCC3)c1	JMJD2A Tudor inh inconclusive, G9a inh 31.6µM, PLK1 PBD block inconclusive
CCCCC(CC)C(=O)Nc1ccc(Nc2ccccc2)cc1 (stereo not drawn)	JMJD2A Tudor inh inconclusive, BAZ2B block inconclusive, G9a inh inconclusive
CCc1ccc(CN(C)CC(=O)Nc2ccccc2[N+](=O)[O-])cc1	JMJD2A Tudor inh inconclusive, BAZ2B block inconclusive, G9a inh 79µM
COC(=O)c1[nH]c2cc(OC)ccc2c1N=CN(C)C	G9a inh 39.8µM
CCc1cc2c(cc3c(=O)n(CC(=O)NCc4cc(Br)ccc4OC)ncn32)s1	none (no result: PI5P4Ka inh, PLK1 PBD block)
O=C(Nc1ccc(F)cc1F)c1noc2c1CCC2	HP1b binding inh inconclusive, JMJD2A Tudor inh 79µM, BAZ2B block 56µM, G9a inh inconclusive, PLK1 PBD block inconclusive (no result: PI5P4Ka inh)
CC(C)(C)NC(=O)CN(Cc1ccc2c(c1)OCO2)C(=O)CCC(=O)Nc1nccs1	G9a inh 40µM
COc1ccccc1N(C)S(=O)(=O)c1ccc(C(=O)N2CCCC(C(F)(F)F)C2)cc1 (stereo not drawn)	none
O=C1C(=O)N(c2ccc(O)cc2)C(c2ccccc2[N+](=O)[O-])/C1=C(\O)c1ccccc1 (stereo not drawn)	G9a inh 56µM
Cn1c(=O)c2[nH]c(CN3CCCCC3)nc2n(C)c1=O	HP1b binding inh inconclusive, JMJD2A Tudor inh 3.98µM (no result: BAZ2B block, G9a inh)
O=C(O)Cc1ccc(C(=O)c2ccc(Cl)cc2)s1	G9a inh inconclusive
COc1ccc(SCC(=O)c2cc(C)c(OC(=S)N(C)C)c(C)c2)cc1	G9a inh 40µM
O=C1c2ccccc2NC2(CCCCC2)N1N=C1CCCCC1	none
COCCN1CSC(=S)N(Cc2ccco2)C1	JMJD2A Tudor inh inconclusive, G9a inh 45µM, PLK1 PBD block 17µM (no result: PI5P4Ka inh)
CCOC(=O)c1sc2nc3c(SCC(=O)O)cc(C(=O)c4cc(F)ccc4O)cn3c(=O)c2c1C	HP1b binding inh inconclusive, JMJD2A Tudor inh 39.8µM, BAZ2B block 35.5µM, G9a inh 79.4µM, PLK1 PBD block inconclusive
CC(=O)NCc1ccc(C(=O)CCl)s1	BAZ2B block inconclusive, G9a inh inconclusive, PLK1 PBD block 5.97µM
CCOC(=O)c1ccc2c(c1)[C@@H]1C=CC[C@@H]1[C@H](c1cccc(OC)c1OC)N2	none (no result: PI5P4Ka inh, PLK1 PBD block)
Cc1c(CC(=O)NCCc2ccccc2F)c(=O)oc2cc(O)c(Cl)cc12	none (no result: PI5P4Ka inh, PLK1 PBD block)
O=C(Nc1cccc(Cl)c1)Nc1ccccc1C(=O)O	G9a inh inconclusive
O=C(CN1CCOCC1)Nc1nc2ccc(F)cc2s1	none
Cc1cc2c(s1)c1cnn(Cc3c(F)ccc(C)c3Cl)c(=O)c1n2C	none (no result: HP1b binding inh, BAZ2B block, PI5P4Ka inh, G9a inh, PLK1 PBD block)
CC1(C(=O)NS(=O)(=O)C2CC2)CCN(C(=O)c2c(F)cccc2F)C1 (stereo not drawn)	none (no result: HP1b binding inh, JMJD2A Tudor inh, BAZ2B block, G9a inh)
